Each structure is given as a SMILES string. This is part of a sample that, as a whole, favours compounds with a hit. Of some 79,000 tested, about 15% had one in any assay. A number with no mark means an inactive call. The source made the active and inactive calls. No stated cut-off is given here; in the data, active means growth inhibition above about 70%; inactive means the rest.

A short description of the first experiment: NCI Yeast Anticancer Drug Screen. Data for the cln2 rad14 strain (AID 165).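 Further: 0% = growth equal to vehicle treated cultures.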 The conditions noted are these: S. cerevisiae cln2 rad14 strain, at 50.0 µM, stronger effect = higher value. The procedure, abridged:
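Yeast strain cln2 rad14, bearing defects in cell cycle control and DNA repair, serves as the test system; values reflect growth inhibition compared with vehicle.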
Consider `CCCC=Nc1ccccc1`, for which the growth inhibition is -19.9%.
As for `COC(=O)c1sc(N2CCCC2)nc1N`, the growth inhibition was -1.3%.
Turning to `COc1cc(N=Nc2c(Cl)cc([N+](=O)[O-])cc2Cl)c(OC)cc1N=Nc1ccc(N)nc1N`, the growth inhibition is 5.9%.
For the compound `CC1CCCC(C)C1O` (configuration not stated), the growth inhibition is 12.3%.
The same measure, in the same setting: for `COc1ccc(/C=C/C(=N\NC(=O)c2ccccc2)c2sc(Nc3ccc([N+](=O)[O-])cc3)nc2C)cc1OC` the value was 22.8%; for `CCCN(CCC)CC(O)CN(CCC)CCC`, -36%; for `COc1cc2c(cc1OC)C1CC(CC(N)=O)(C(N)=O)CCN1CC2` (configuration not stated), -49.5%.
Regarding `COC(=O)CCc1onc(Br)c1CCl`, the growth inhibition is 0.35%.
Same read-out and setting: for `CC(=O)OCCOCNC(=S)NCc1ccco1` the value was 9.3%.
Same read-out and setting: for `CC(C)(O)C12CC3CC(CC(C3)C1)C2` the value was -38.2%; for `COc1cc([N+](=O)[O-])c(F)cc1F`, -20.1%.
Consider `O=[N+]([O-])c1ccc2c(c1)/C(=N/O)CCC2`, for which the growth inhibition was -86.4%.
Same read-out and setting: with `CN(C)CC(CN(C)C)C(=O)C(C)(C)C` the figure was -7.7%.
The same measure, in the same setting: with `COC(=O)C1C(COS(C)(=O)=O)ON2CCC(OC)(OC)C12` (configuration not stated) the figure was -15.8%; with `NNC(=S)NC1CCCCC1`, 12.2%.
With `O=C(O)C(O)c1ccc(Cl)cc1Cl` (configuration not stated), the growth inhibition was 7.25%.
Same read-out and setting: with `N#C/C(=C\NC(=S)Nc1ccc(S(=O)(=O)Nc2nccs2)cc1)C(=O)c1ccc2ccccc2c1` the figure was -9.75%; with `COC(=O)CNC(=O)Nc1cc(N2C(=O)ON3C2C(C)(C)N(O)C3(C)C)ccc1C` (configuration not stated), 20.6%; with `CN(C)C(=O)Sc1ccc(N(C)C)cc1`, -25.2%.
`C/C(=N/O)c1cccc([N+](=O)[O-])c1`: the growth inhibition was -14.3%.
Same read-out and setting: for `Cc1cn(C2CC(OC(=O)C(Cc3ccccc3)NC(=O)OCc3ccccc3)C(COC(=O)C(Cc3ccccc3)NC(=O)OCc3ccccc3)O2)c(=O)[nH]c1=O` (configuration not stated) the value was -26.7%.
The same measure, in the same setting: for `Cc1cc2nc(CC(O)c3nc4cc(C)c(C)cc4[nH]3)[nH]c2cc1C` (configuration not stated) the value was 5.1%.

The nature of the next experiment: NCI Yeast Anticancer Drug Screen. Data for the bub3 strain (AID 167). The settings on record: S. cerevisiae bub3 mutant strain, at 50.0 µM, stronger effect = higher value. In outline: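 Whole-cell yeast assay. The mutant strain was incubated with compounds, and growth inhibition was determined by comparison with vehicle-treated cells.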
With `O=Cc1cc(O)ccc1[N+](=O)[O-]`, the growth inhibition is -13.4%.
On the same count and under the same terms, for `O=C(Nc1nc(C23CC4CC(CC(C4)C2)C3)cs1)c1cc2ccc(O)cc2oc1=O` the value was 0.2%.
Same read-out and setting: for `Cc1ccccc1OCC(O)COC(=O)CCS(=O)(=O)O` (configuration not stated) the value was 37.2%; for `CC(=Nc1ccc(Cl)cc1)c1ccncc1`, 1.3%.
Still for that read-out and setting: with `O=C1CC2C=CC(O)C(C1)C2` (configuration not stated) the figure was -58.2%.
Regarding `O=C(Nc1ccn(CCI)c(=O)n1)c1ccccc1`, the growth inhibition is 15.2%.
Consider `C/C=C/C1OCC(C)(C)CO1`, for which the growth inhibition was -24.7%.
Regarding `Cc1ccc2cccc(N)c2n1`, the growth inhibition is 18%.
Still for that read-out and setting: with `CC1(C)CC(=O)OC/C=C\CC(Cc2ccccc2)C(=O)C1` (configuration not stated) the figure was 12.2%.
Same read-out and setting: for `O=C(O)c1ccncc1C(=O)O` the value was -5.8%.
Still for that read-out and setting: for `CCOC(=O)C1(C)Sc2ccccc2N=C1c1ccccc1` (configuration not stated) the value was 26.1%.
Regarding `C[N+](C)(CCCN1C(=O)c2cccc3c(Br)ccc(c23)C1=O)Cc1ccc(Cl)c(Cl)c1`, the growth inhibition was 95.7% (active).
The same measure, in the same setting: for `COC(=O)[C@@H]1[C@H](O)CC[C@H]2[C@@]1(C)CC[C@@H](C)[C@]2(COC(C)=O)CC(=O)c1ccoc1` the value was -47.9%; for `CC(=O)N(C(=O)CC(=O)N1N=C(C)C(N=Nc2cccc([N+](=O)[O-])c2)C1=O)c1ccc(Cl)cc1` (configuration not stated), -15.1%; for `COc1cccc2c1C(CO)N1C(C#N)C3CC(C(=O)O)C(C1C2)N3C` (configuration not stated), 8%.
Still for that read-out and setting: with `CCn1c(=O)c(C(=O)O)c(Cl)c2cc3c(cc21)OCO3` the figure was 6.15%.
Still for that read-out and setting: for `O=c1[nH]c(N2CCN(c3ccccc3)CC2)nc2cc3ccccc3cc12` the value was -5.15%; for `CCN(CC)c1nc(Cl)nc(C(N)=O)c1N`, -1.2%; for `CCCC=Nc1ccccc1`, 10.8%.
`COC(=O)c1sc(N2CCCC2)nc1N`: the growth inhibition was 11.4%.
Still for that read-out and setting: for `COc1cc(N=Nc2c(Cl)cc([N+](=O)[O-])cc2Cl)c(OC)cc1N=Nc1ccc(N)nc1N` the value was 3.85%.
On the same count and under the same terms, with `CC1CCCC(C)C1O` (configuration not stated) the figure was -4.6%.
Same read-out and setting: for `COc1ccc(/C=C/C(=N\NC(=O)c2ccccc2)c2sc(Nc3ccc([N+](=O)[O-])cc3)nc2C)cc1OC` the value was 30.8%; for `CCCN(CCC)CC(O)CN(CCC)CCC`, 5.55%.
Turning to `COc1cc2c(cc1OC)C1CC(CC(N)=O)(C(N)=O)CCN1CC2` (configuration not stated), the growth inhibition is 1.5%.
Still for that read-out and setting: with `COC(=O)CCc1onc(Br)c1CCl` the figure was 9.95%.
Same read-out and setting: with `CC(=O)OCCOCNC(=S)NCc1ccco1` the figure was 5.85%; with `CC(C)(O)C12CC3CC(CC(C3)C1)C2`, 5.25%; with `COc1cc([N+](=O)[O-])c(F)cc1F`, 9.35%.
Consider `O=[N+]([O-])c1ccc2c(c1)/C(=N/O)CCC2`, for which the growth inhibition is -15.8%.
On the same count and under the same terms, with `CN(C)CC(CN(C)C)C(=O)C(C)(C)C` the figure was 7.8%; with `COC(=O)C1C(COS(C)(=O)=O)ON2CCC(OC)(OC)C12` (configuration not stated), 7.3%.
As to `NNC(=S)NC1CCCCC1`, the growth inhibition was 16.9%.
The same measure, in the same setting: for `O=C(O)C(O)c1ccc(Cl)cc1Cl` (configuration not stated) the value was -19.3%.
On the same count and under the same terms, for `N#C/C(=C\NC(=S)Nc1ccc(S(=O)(=O)Nc2nccs2)cc1)C(=O)c1ccc2ccccc2c1` the value was -8%.
On the same count and under the same terms, with `COC(=O)CNC(=O)Nc1cc(N2C(=O)ON3C2C(C)(C)N(O)C3(C)C)ccc1C` (configuration not stated) the figure was 15.2%; with `CN(C)C(=O)Sc1ccc(N(C)C)cc1`, 15.1%.
On to `C/C(=N/O)c1cccc([N+](=O)[O-])c1`, for which the growth inhibition is -3.6%.
Regarding `Cc1cn(C2CC(OC(=O)C(Cc3ccccc3)NC(=O)OCc3ccccc3)C(COC(=O)C(Cc3ccccc3)NC(=O)OCc3ccccc3)O2)c(=O)[nH]c1=O` (configuration not stated), the growth inhibition is -12.9%.
Regarding `Cc1cc2nc(CC(O)c3nc4cc(C)c(C)cc4[nH]3)[nH]c2cc1C` (configuration not stated), the growth inhibition is -4.9%.

The record behind these values is PubChem BioAssay (NCI).
